Several values for one entry are separate records, joined by “and”; a condition that tells them apart may be missing. Identical values can stand only once. Records with an inconclusive call do not appear. Where a structure was tested more than once in an assay, its records may differ in their call. Activity calls are given as the source filed them. Unless noted, calls come from the whole dose curve; as a rule, active = well fitted curve in the direction sought with a large enough effect; inconclusive = small, poorly fitted or top-dose-only effect, or another doubt; inactive = no such curve, though single readings can be large; an effect the other way counts as inactive or inconclusive.

A short description of assay [1]: qHTS assay for measurement of the activity of small molecule inhibitors on Zika virus induced Caspase-3 activity in human iPSC derived neural progenitor cells (hNPCs) (AID 1224857). Note: % of control where 0% means no effect; nearly all actives have a fitted effect of over 65% in size. In outline:
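Pretreat hNPCs with compound 1 h; infect ZIKV 2 FFU/cell; 6 h 37 C, 5% CO2; Caspase-Glo 3/7, 30 min RT; luminescence; normalize to no-virus and virus-only wells.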
(In qHTS, concentration-response curves come from the screen itself.)

Assay [2] is described as follows: qHTS assay for measurement of the activity of small molecule inhibitors on Zika virus induced Caspase-3 activity in human astrocytoma cells (AID 1224859).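 Note: plate controls were ZIKV-infected untreated cells for no effect and uninfected cells for full effect.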 Summed up:
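Human SNB-19 astrocytoma cells in RPMI 1640 with 10% FBS receive compound one hour ahead of Zika virus at 2 FFU/cell. After 6 h infection, caspase-3/7 activity is detected by Caspase-Glo luminescence.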

The nature of assay [3]: qHTS assay to identify small molecule inhibitors of chordoma cells - UCH-2 (AID 1259356). Note: % is set by controls: 0 for no effect and ±100 for the full control effect.
Assay [4] is described as follows: qHTS Assay for Identifying Gametocytocidal Compounds (AID 743244).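 For max response: % is set by controls: 0 for no effect and ±100 for the full control effect; actives lower the fluorescent signal which means gametocytes are killed.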 Note: potency is the fitted concentration of half-maximal effect. The conditions noted are these: P. falciparum 3D7 stage III-V gametocytes, alamarBlue, 72 h; max response: stronger effect = lower value. Summed up:
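Compounds are pinned into medium, gametocytes (stage III–V, 3D7, 20,000 cells/well) added, and plates held 72 h at 37 °C in 5% CO2. AlamarBlue follows for 24 h before fluorescence reading.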

Assay [5] is described as follows: qHTS assay for cell viability of HEK293 cells (AID 743288). Note: % is set by controls: 0 for no effect and ±100 for the full control effect; nearly all actives have a fitted effect of over 50% in size. The conditions noted are these: ATP luminescence (CellTiter-Glo), 18 h, stronger effect = lower value. In outline:
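HEK293, 18 h, 37 C, ATP luminescence. Cells at 2,000/well were allowed at least 5 h to settle before dosing; CellTiter-Glo developed 30 min at RT.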

The nature of assay [6]: qHTS assay for cell viability of the p53RE-bla HCT-116 cell line (AID 743292). Note: % is set by controls: 0 for no effect and ±100 for the full control effect; nearly all actives have a fitted effect of over 55% in size. In outline:
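ATP-based luminescent viability (CellTiter-Glo, 30 min RT) after 16 h compound treatment at 37 C of p53RE-bla HCT-116 cells, seeded at 4,000 cells/well and rested 5 h before dosing.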

A short description of assay [7]: qHTS assay to identify small molecule inhibitors of chordoma cells - UCH-1 (AID 1259355). Note: % is set by controls: 0 for no effect and ±100 for the full control effect; nearly all actives have a fitted effect of over 55% in size. In outline:
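Screening used approved and investigational drugs in 15-point titration against 800 seeded cells per well. A fixed combination of auranofin with camptothecin, doxorubicin, rubitecan and topotecan followed compound addition, and growth was scored by CellTiter-Glo after 48hr.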

For assay [8], the target named is T1, Hexokinase-4 (Homo sapiens) + Glucokinase regulatory protein (Homo sapiens) (UniProt P35557+Q14397). The assay can be described thus: qHTS assay for inhibitors of recombinant human GCK-GKRP interaction: ADP-Glo assay (AID 743206).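 Note: plate controls were DMSO plus enzyme for no effect and no enzyme for full effect.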 Summed up: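 Pin-transferred compounds meet a 15 nM GST-GCK/15 nM FLAG-GKRP/2 uM S6P mix (dispense concentrations). ATP is then added to 0.4 mM final with 5 mM glucose, and the reaction runs 60 min at room temperature. ADP is quantified luminescently.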

Assay [9] concerns the target T1, Hexokinase-4 (Homo sapiens) + Glucokinase regulatory protein (Homo sapiens). The assay can be described thus: qHTS assay for inhibitors of recombinant human GCK-GKRP interaction: HTRF assay (AID 743207).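 Note: 0% = DMSO with GCK present and -100% = DMSO wells lacking GCK.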 In outline: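 Titration screening format: recombinant GST-GCK and FLAG-GKRP at 5 nM, S6P at 2 uM, labelled anti-tag antibodies, 60 min at RT, dual-wavelength HTRF readout.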

A short description of assay [10]: qHTS profiling for inhibitors of Plasmodium falciparum (3D7) proliferation (AID 743322).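 Note: infected erythrocytes exposed to compound for 72 h before lysis; 100% = DMSO vehicle wells and 0% = 0.29 µM artemisinin.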 As to conditions: P. falciparum 3D7 proliferation; at 28.7 µM (top of the series) unless noted. Summed up:
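Parasite DNA was quantified by SYBR Green I fluorescence (ex 485, em 535 nm) after overnight lysis in saponin/Triton buffer at room temperature. Cultures at 0.3% parasitemia and 2.5% hematocrit were first exposed to compound for 72 h at 37 C; signals were normalised to artemisinin (0.29 uM) and vehicle wells.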

Assay [11] in a line: qHTS profiling for inhibitors of Plasmodium falciparum (DD2) proliferation (AID 743323; call rule not given here). The conditions noted are these: lower = more inhibition; at 28.7 µM (top of the series) unless noted. Summed up:
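1536-well qHTS; infected RBCs 0.3% parasitemia/2.5% Hct final; cpd 72 h 37 C 5% CO2; lysis buffer + SYBR Green I, o/n RT dark; FI 485/535; norm. to 0.29 uM artemisinin and DMSO, plate-stack corrected.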

Assay [12] can be described thus: qHTS profiling for inhibitors of Plasmodium falciparum (HB3) proliferation (AID 743324).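 Note: 100% = DMSO vehicle wells and 0% = artemisinin-treated control wells.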 The conditions noted are these: Plasmodium falciparum HB3 blood-stage proliferation; at 28.7 µM (top of the series) unless noted. Summed up:
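SYBR Green fluorescence (485 ex/535 em) of lysed cultures, incubated overnight at room temperature in the dark, quantifies parasite DNA. Infected erythrocytes at 0.3% parasitemia and 2.5% hematocrit were exposed 72 h; values normalized to DMSO and 0.29 uM artemisinin controls.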

Assay [13] can be described thus: Identifying Small Molecule Inhibitors of Pancreatic Cancer Stem Cells (SN12C, Adherent) (AID 1259358).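 Note: potency is the fitted concentration of half-maximal effect; cell survival measured after 48 h of compound exposure.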 The conditions noted are these: viability/growth inhibition. In outline:
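Monolayer and spheroid cultures are compared. Spheroids form over 14 days in stem cell medium on hydrogel-coated low-attachment plates, then are exposed to compound for 48 h before CellTiter-Glo luminescence.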

Assay [14] in a line: Identifying Small Molecule Inhibitors of Pancreatic Cancer Stem Cells (Panc1, Spheroid) (AID 1259359).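 Note: potency is the fitted concentration of half-maximal effect; compound exposure lasted 48 h before reading.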 The conditions noted are these: Panc1 spheroid cancer stem cell viability. In outline: (§1)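 Luminescent ATP readout (CellTiter-Glo) quantifies surviving cells after a 48 h drug incubation. Normalization uses DMSO wells as no inhibition and media-only wells as full inhibition; bortezomib served as positive control.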

Assay [15] in a line: Identifying Small Molecule Inhibitors of Pancreatic Cancer Stem Cells (SN12C, Spheroid) (AID 1259360). Note: potency is the fitted concentration of half-maximal effect. The conditions noted are these: SN12C spheroid viability. In outline: as §1

T1 sequence (P35557 whole entry, looked up): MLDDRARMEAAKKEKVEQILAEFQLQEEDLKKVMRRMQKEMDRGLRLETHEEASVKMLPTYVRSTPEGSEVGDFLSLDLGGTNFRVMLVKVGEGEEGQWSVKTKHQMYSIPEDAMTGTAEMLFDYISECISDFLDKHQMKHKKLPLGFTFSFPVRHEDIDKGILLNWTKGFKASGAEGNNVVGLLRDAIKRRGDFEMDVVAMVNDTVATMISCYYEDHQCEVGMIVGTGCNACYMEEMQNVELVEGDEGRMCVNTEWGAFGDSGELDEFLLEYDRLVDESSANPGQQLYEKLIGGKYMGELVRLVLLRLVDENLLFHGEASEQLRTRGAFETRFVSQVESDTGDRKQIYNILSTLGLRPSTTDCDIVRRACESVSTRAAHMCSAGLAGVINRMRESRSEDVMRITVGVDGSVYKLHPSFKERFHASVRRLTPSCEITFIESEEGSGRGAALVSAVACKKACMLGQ
T1 sequence (Q14397 whole entry, looked up): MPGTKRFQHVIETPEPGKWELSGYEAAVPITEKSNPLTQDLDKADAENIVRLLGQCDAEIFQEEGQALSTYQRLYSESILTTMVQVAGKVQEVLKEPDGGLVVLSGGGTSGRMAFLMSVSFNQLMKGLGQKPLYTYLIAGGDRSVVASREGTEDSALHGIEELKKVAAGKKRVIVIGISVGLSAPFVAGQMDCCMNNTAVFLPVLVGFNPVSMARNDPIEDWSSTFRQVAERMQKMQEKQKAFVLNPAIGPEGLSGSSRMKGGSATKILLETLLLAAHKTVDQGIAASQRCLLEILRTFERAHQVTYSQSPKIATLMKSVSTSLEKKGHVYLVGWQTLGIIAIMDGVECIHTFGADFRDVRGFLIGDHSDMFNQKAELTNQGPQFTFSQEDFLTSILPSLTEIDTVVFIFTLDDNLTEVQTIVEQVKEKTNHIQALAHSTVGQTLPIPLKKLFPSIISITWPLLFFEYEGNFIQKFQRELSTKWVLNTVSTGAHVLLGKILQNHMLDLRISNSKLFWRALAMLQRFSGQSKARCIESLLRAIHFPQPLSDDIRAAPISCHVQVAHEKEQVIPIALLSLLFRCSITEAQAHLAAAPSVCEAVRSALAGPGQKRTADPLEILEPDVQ

`CN1CCC[C@@H]1c1cccnc1`: the result in assay [1] and in assay [2] was inactive. In addition, in [3], the Potency result was “inactive”.
`CCCCCCc1ccc(O)cc1O`: the max response was 3.3% (inactive) in [4]; -5.8% (inactive) and 9.71% (inactive) in [5]. The result in [6], in [1] and in assay [2] was inactive. In addition, the Potency result in [7] and in assay [3] was “inactive” each time.
In the case of `COC(=O)[C@H]1[C@H]2C[C@H]3c4[nH]c5ccccc5c4CCN3C[C@H]2CC[C@@H]1O`, the result in [8], in assay [9], in [1] and in assay [2] was inactive. Further, the max response in [4] is 13.2% (inactive) and 17.2% (inactive). The Potency entry in assay [3] was “inactive”.
As for `Cc1cc(N)c2cc(NC(=O)Nc3ccc4nc(C)cc(N)c4c3)ccc2n1`, in [4], the max response was -2.17% (inactive). In addition, the outcome in [1] and in assay [2] was inactive. The Potency result in [7] and in assay [3] was “inactive” throughout.
In the case of `CNCCC(Oc1ccccc1C)c1ccccc1` (centres undefined), the result in assay [8], in assay [9], in assay [1] and in assay [2] was inactive. For the same compound, in assay [4], the max response is 9.68% (inactive). Moreover, the Potency entry in [7] was “inactive”.
In the case of `COc1cc2c(cc1OC)C(=O)C(CC1CCN(Cc3ccccc3)CC1)C2` (centres undefined), the max response in [4] is 3.63% (inactive). The outcome in assay [1] and in assay [2] was inactive. In addition, the Potency entry in assay [7] and in assay [3] was “inactive” in each case.
In the case of `C[C@]12CC[C@@H]3c4ccc(O)cc4CC[C@H]3[C@@H]1CC[C@@H]2O`, the outcome in assay [8], in assay [9], in assay [6], in assay [1] and in [2] was inactive. Further, the max response in [4] is 23.5% (inactive) and 41.3% (inactive); in [5] it was -9.32% (inactive). Besides, the Potency entry in assay [3] was “inactive”.
As for `N[C@H](Cc1c[nH]c2ccccc12)C(=O)O`, the compound was called inactive in [1] and in assay [2]. Moreover, the Potency result in [3] is “inactive”.
Turning to `COc1cccc2c1C(=O)c1c(O)c3c(c(O)c1C2=O)C[C@@](O)(C(=O)CO)C[C@@H]3O[C@H]1C[C@H](N)[C@H](O)[C@H](C)O1`, the Potency was 526 nM (active) and 2.82 µM (active) in assay [4]; 3.32 µM (active) in [13]; 5.9 µM (active) in assay [14]; 18.7 µM (active) in assay [15]. Also, the max response in assay [4] was -8.37% (inactive). Also, the outcome in assay [6], in assay [1] and in assay [2] was inactive. In [10], the remaining parasite growth % (stronger effect = lower value) is -4.76%. The activity, percent of control in assay [11] is -2.65%. Besides, the remaining proliferation (% of control), lower = more inhibition in [12] is -0.62%. In assay [3], the Potency entry is “inactive”.
For the compound `CCCCCCC[N+](CC)(CC)CCCCc1ccc(Cl)cc1`, the Potency in assay [4] was 3.55 µM (active). Moreover, the result in assay [1] and in assay [2] was inactive. The Potency entry in [7] was “inactive”.
In the case of `CN(C)CC/C=C1\c2ccccc2Sc2ccc(Cl)cc21`, the call in assay [1] and in [2] was inactive. Besides, the Potency entry in assay [3] is “inactive”.
Regarding `CC/C(=C(/CC)c1ccc(O)cc1)c1ccc(O)cc1`, the max response is 26.7% (inactive) in [4]; -28.4% (inactive) and -12.5% (inactive) in [5]. Further, the result in assay [6], in assay [1] and in assay [2] was inactive. The Potency result in [7] and in assay [3] was “inactive” in each case.

For the origin of these results see PubChem BioAssay (NCATS).
